# Assay results as given in PubChem BioAssay (Tox21).
# Several values for one entry are separate records, joined by “and”; a condition that tells them apart may be missing. Equal entries are not always repeated. Records with an inconclusive call do not appear. A call without a number means that no potency is given here. A structure can be active in one record and inactive in another. Activity calls are given as the source filed them. Unless noted, calls follow the shape of the dose curve; as a rule, active = well fitted curve in the direction sought with a large enough effect in the repeat runs; inconclusive = weak or mixed curves; inactive = no such curve, though single readings can be large; an effect the other way counts as inactive or inconclusive.
# Tests used:
# [1] = qHTS assay to identify small molecule antagonists of the estrogen related receptor (ERR) signaling pathway from Tox21 library - cell viability counter screen (AID 1224834); also: nearly all actives have a fitted effect of over 30% in size; also: potency is read from the fitted curve at half-maximal effect
# Outline: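 Fluorescence from CellTiter-Fluor gives the viability read-out, taken 30 min after reagent addition. Before that, ERR cells seeded 6 h earlier were incubated with compounds for 17.5 h at 37 C.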
# [2] = qHTS assay to identify small molecule agonists of the constitutive androstane receptor (CAR) signaling pathway - cell viability counter screen (AID 1224836); also: nearly all actives have a fitted effect of over 45% in size; also: potency is read from the fitted curve at half-maximal effect; as to viability change, negative = cytotoxic: series mostly up to about 92 µM
# Outline: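 Double-stable HepG2 hepatoma cells (hCAR plus CYP2B6-2.2kb) are treated for 23 h at 37 C with test compounds in 15-point concentration series. PK11195 at 0.75 uM final is co-added. Cell viability is quantified by CellTiter-Fluor.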
# [3] = qHTS assay to identify small molecule antagonists of the constitutive androstane receptor (CAR) signaling pathway - cell viability counter screen (AID 1224837); also: nearly all actives have a fitted effect of over 45% in size; also: potency is read from the fitted curve at half-maximal effect; as to activity change, negative = cytotoxicity: series mostly up to about 92 µM
# Outline: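 HepG2-CYP2B6-hCAR cells, 2500/well, 4 hr pre-incubation; compound titration, 15 conc.; CITCO 50 nM final; 23 hr, 37 C/5% CO2; CellTiter-Fluor, fluorescence intensity.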
# [4] = qHTS assay to identify small molecule antagonists of the estrogen related receptor signaling pathway with the pleiotropic PPARgamma coactivator (PGC) from Tox21 10K library - cell viability counter screen (AID 1224840; active = well fitted cell-killing curve with a large enough effect in the repeat runs, not every such curve was filed as active; also: nearly all actives have a fitted effect of over 40% in size; also: potency is read from the fitted curve at half-maximal effect)
# Outline: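 PGC/ERR cells, 2,000/well; 6 h pre-incubation 37 C/5% CO2; cpd in DMSO via pin tool; 17.5 h 37 C; CellTiter-Fluor, 30 min; fluorescence.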
# [5] = qHTS assay to identify small molecule antagonists of the estrogen related receptor signaling pathway with the pleiotropic PPARgamma coactivator (PGC) from Tox21 10K library (AID 1224841; call rule not given here; also: series mostly up to about 92 µM; actives are mostly falling curves and most rising ones were filed inactive; nearly all actives have a fitted effect of over 50% in size)
# Outline: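 PGC/ERR cell line, 2,000 cells/well; 6 h pre-incubation 37 C/5% CO2; compounds (DMSO) pinned in; 18 h, 37 C; One-Glo, 30 min RT; luminescence.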
# [6] = qHTS assay to identify small molecule agonists of the estrogen related receptor signaling pathway with the pleiotropic PPARgamma coactivator (PGC) from Tox21 10K library (AID 1224842); also: nearly all actives have a fitted effect of over 15% in size; also: potency is read from the fitted curve at half-maximal effect
# Outline: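 Luminescence from One-Glo (30 min, room temperature) measured after PGC/ERR cells had 18 h at 37 C with pinned compound (23 nL in DMSO). Cells had been seeded at 2,000 per well and pre-incubated 6 h.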
# [7] = target: Luciferin 4-monooxygenase (Photinus pyralis) (UniProt P08659); assay: qHTS assay to identify small molecule inhibitors of firefly luciferase (AID 1224835); also: nearly all actives have a fitted effect of over 25% in size; also: potency is read from the fitted curve at half-maximal effect
# Chain of Luciferin 4-monooxygenase (Photinus pyralis) (P08659 whole entry, looked up): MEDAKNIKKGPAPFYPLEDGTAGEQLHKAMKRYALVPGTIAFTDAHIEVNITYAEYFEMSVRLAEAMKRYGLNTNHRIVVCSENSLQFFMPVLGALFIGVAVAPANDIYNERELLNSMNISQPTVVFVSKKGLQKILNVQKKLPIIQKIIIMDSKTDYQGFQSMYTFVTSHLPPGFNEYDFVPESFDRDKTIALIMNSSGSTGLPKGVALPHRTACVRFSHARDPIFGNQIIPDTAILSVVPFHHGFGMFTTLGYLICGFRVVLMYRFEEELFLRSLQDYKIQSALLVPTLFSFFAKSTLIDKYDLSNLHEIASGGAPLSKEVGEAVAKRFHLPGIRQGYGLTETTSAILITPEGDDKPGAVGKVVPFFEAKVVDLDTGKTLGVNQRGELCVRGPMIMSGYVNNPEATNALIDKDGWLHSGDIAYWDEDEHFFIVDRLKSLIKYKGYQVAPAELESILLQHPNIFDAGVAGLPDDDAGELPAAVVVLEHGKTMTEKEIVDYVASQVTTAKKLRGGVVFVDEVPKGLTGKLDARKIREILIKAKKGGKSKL
# Outline: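 Inhibition of purified Photinus luciferase is measured by luminescence. Substrate levels (D-luciferin, ATP) sit at their KM values. Each compound is tested in a concentration series.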
# [8] = target: Nuclear receptor subfamily 1 group I member 3 (Homo sapiens) (UniProt Q14994); assay: qHTS assay to identify small molecule antagonists of the constitutive androstane receptor (CAR) signaling pathway (AID 1224838);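 also: HepG2 cells stably expressing hCAR with CYP2B6 luciferase reporter stimulated by CITCO; nearly all actives have a fitted effect of over 40% in size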; also: potency is read from the fitted curve at half-maximal effect
# Chain of Nuclear receptor subfamily 1 group I member 3 (Homo sapiens) (Q14994 whole entry, looked up): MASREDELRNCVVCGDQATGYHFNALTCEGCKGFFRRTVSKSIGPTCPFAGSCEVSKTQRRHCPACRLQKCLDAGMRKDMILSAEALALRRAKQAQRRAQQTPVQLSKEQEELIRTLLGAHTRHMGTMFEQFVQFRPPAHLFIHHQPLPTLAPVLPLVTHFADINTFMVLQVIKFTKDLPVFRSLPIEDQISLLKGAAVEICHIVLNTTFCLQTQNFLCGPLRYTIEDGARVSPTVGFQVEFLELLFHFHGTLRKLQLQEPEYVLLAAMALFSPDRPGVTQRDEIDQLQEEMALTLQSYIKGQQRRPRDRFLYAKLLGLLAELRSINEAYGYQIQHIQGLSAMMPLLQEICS
# Outline: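 HepG2-CYP2B6-hCAR cells; 4 h pre-incubation; cpd (15 conc) + CITCO 50 nM final; 24 h, 37 C/5% CO2; ONE-Glo, luminescence.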
# [9] = target: Nuclear receptor subfamily 1 group I member 3 (Homo sapiens) (UniProt Q14994); assay: qHTS assay to identify small molecule agonists of the constitutive androstane receptor (CAR) signaling pathway (AID 1224839); also: nearly all actives have a fitted effect of over 15% in size; also: potency is read from the fitted curve at half-maximal effect;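 as to activation: HepG2 cells stably carrying human CAR and a CYP2B6 luciferase reporter; series mostly up to about 92 µM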
# Outline: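 Readout: firefly luciferase luminescence via ONE-Glo. System: HepG2 double-stable for hCAR and CYP2B6-2.2kb. Conditions: 15-point compound titration, PK11195 at 0.75 uM final, 24 h incubation.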
# [10] = target: Thyrotropin receptor (Homo sapiens) (UniProt P16473); assay: qHTS assay to identify small molecule agonists of the thyroid stimulating hormone receptor (TSHR) signaling pathway (AID 1224843; calls by dose curve; also: nearly all actives have a fitted effect of over 45% in size; also: potency is read from the fitted curve at half-maximal effect)
# Chain of Thyrotropin receptor (Homo sapiens) (P16473 whole entry, looked up): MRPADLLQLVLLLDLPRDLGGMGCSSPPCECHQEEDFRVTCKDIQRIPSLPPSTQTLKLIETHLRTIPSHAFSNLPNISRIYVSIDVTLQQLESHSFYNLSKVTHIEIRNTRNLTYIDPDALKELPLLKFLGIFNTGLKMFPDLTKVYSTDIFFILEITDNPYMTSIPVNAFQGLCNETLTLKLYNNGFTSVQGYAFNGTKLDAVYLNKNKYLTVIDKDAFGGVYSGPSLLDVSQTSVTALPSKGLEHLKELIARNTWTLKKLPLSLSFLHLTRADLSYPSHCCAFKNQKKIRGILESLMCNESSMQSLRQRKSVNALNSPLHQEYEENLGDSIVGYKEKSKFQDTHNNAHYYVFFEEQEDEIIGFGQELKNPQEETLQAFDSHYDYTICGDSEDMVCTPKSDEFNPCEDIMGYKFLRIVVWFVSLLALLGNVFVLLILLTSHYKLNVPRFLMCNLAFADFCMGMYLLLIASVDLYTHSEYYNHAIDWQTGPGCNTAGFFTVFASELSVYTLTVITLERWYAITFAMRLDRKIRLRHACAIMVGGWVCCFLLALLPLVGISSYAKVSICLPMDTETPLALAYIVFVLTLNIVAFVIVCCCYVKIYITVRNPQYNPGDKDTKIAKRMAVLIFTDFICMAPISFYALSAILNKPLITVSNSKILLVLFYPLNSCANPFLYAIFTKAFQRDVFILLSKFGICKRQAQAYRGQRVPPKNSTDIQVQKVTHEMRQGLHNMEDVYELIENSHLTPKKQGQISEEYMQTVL
# Outline: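 HEK293 cells stably bearing the thyrotropin receptor were plated at 800 cells/well and challenged with compound (30 min, RT). Accumulated cAMP was quantified via cAMP-d2 competing for cryptate-tagged antibody.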
compound,measurement,setting,value
COc1cccc2c1C(=O)c1c(O)c3c(c(O)c1C2=O)C[C@@](O)(C(C)=O)C[C@@H]3O[C@H]1C[C@H](N)[C@H](O)[C@H](C)O1,Potency,[1],30.8 µM (active) and 473 nM (active)
same,Potency,[2],19.4 µM (active) and 1.19 µM (active)
same,Potency,[3],2.75 µM (active) and 211 nM (active)
same,Potency,[4],27.5 µM (active)
same,Potency,[5],inactive
same,Potency,[6],0.154 µM (active)
CCC(C)n1ncn(-c2ccc(N3CCN(c4ccc(OC[C@H]5CO[C@](Cn6cncn6)(c6ccc(Cl)cc6Cl)O5)cc4)CC3)cc2)c1=O (stereo partly specified),Potency,[7],inactive
same,Potency,[2],inactive
same,Potency,[3],inactive
same,Potency,[8],inactive
same,Potency,[9],inactive
same,Potency,[4],inactive
same,Potency,[10],inactive
Nc1ccc(C(=O)O)c(O)c1,Potency,[7],inactive
same,Potency,[2],inactive
same,Potency,[3],inactive
same,Potency,[8],inactive
same,Potency,[9],inactive
same,Potency,[4],inactive
same,Potency,[5],inactive
same,Potency,[6],inactive
same,Potency,[10],inactive
Cc1c(F)c(N2CCNC(C)C2)cc2c1c(=O)c(C(=O)O)cn2C1CC1 (stereo unspecified),Potency,[7],inactive
same,Potency,[2],inactive
same,Potency,[3],inactive
same,Potency,[8],inactive
same,Potency,[9],inactive
same,Potency,[4],inactive
same,Potency,[5],inactive
same,Potency,[6],inactive
same,Potency,[10],inactive
CN1CCC[C@@H]1CCO[C@](C)(c1ccccc1)c1ccc(Cl)cc1,Potency,[1],26.6 µM (active)
same,Potency,[9],inactive
same,Potency,[5],inactive
same,Potency,[6],inactive
C#C[C@]1(OC(C)=O)CC[C@H]2[C@@H]3CCC4=C/C(=N/O)CC[C@@H]4[C@H]3CC[C@@]21CC,Potency,[7],inactive
same,Potency,[2],inactive
same,Potency,[3],inactive
same,Potency,[8],inactive
same,Potency,[9],inactive
same,Potency,[4],inactive
same,Potency,[6],inactive
CC1(C)[C@@H](O)CC[C@]2(C)[C@H]3C(=O)C=C4[C@@H]5C[C@@](C)(C(=O)O)CC[C@]5(C)CC[C@@]4(C)[C@]3(C)CC[C@@H]12,Potency,[7],inactive
same,Potency,[2],inactive
same,Potency,[3],inactive
same,Potency,[8],inactive
same,Potency,[9],inactive
same,Potency,[4],inactive
same,Potency,[5],inactive
same,Potency,[6],inactive
same,Potency,[10],inactive
C#Cc1ccc(-c2ccccc2F)cc1,Potency,[7],30.9 µM (active)
same,Potency,[2],inactive
same,Potency,[3],inactive
same,Potency,[8],inactive
same,Potency,[9],inactive
same,Potency,[4],inactive
[Cl][Pt-2]([Cl])([Cl])[Cl],Potency,[1],inactive
same,Potency,[2],inactive
same,Potency,[3],inactive
same,Potency,[8],inactive
same,Potency,[4],inactive
same,Potency,[6],inactive
Cc1cc(C)c(/C=C2\C(=O)Nc3ccccc32)[nH]1,Potency,[1],inactive
same,Potency,[2],inactive
same,Potency,[3],inactive
same,Potency,[4],inactive
same,Potency,[5],inactive
same,Potency,[6],inactive
same,Potency,[10],inactive
c1ccc(C(O[C@@H]2CCCN(CCc3ccc4c(c3)OCO4)C2)c2ccccc2)cc1,Potency,[7],inactive
same,Potency,[2],inactive
same,Potency,[3],inactive
CCCCCCC1CCCC(=O)O1 (stereo unspecified),Potency,[7],inactive
same,Potency,[2],inactive
same,Potency,[3],inactive
same,Potency,[8],inactive
same,Potency,[9],inactive
same,Potency,[4],inactive
same,Potency,[5],inactive
same,Potency,[6],inactive
same,Potency,[10],inactive
O=[N+]([O-])c1ccc(F)c(Cl)c1,Potency,[7],inactive
same,Potency,[2],inactive
same,Potency,[3],inactive
same,Potency,[8],inactive
same,Potency,[9],inactive
same,Potency,[4],inactive
same,Potency,[10],inactive
CC1(C)CCC[C@]2(C)[C@H]3CC(=O)O[C@]3(C)CC[C@@H]12,Potency,[7],inactive
same,Potency,[2],inactive
same,Potency,[3],inactive
same,Potency,[8],inactive
same,Potency,[9],inactive
same,Potency,[4],inactive
same,Potency,[10],19.3 µM (active)
O=C(O)CN(CCN(CC(=O)O)CC(=O)O)CC(=O)O,"viability change, negative = cytotoxic",[1],1.59% [at 3.27 µM] (inactive)
same,Potency,[8],1.94 µM (active)
same,activation,[9],-0.673% [at 3.27 µM] (inactive)
same,"viability change, negative = cytotoxic",[4],1.11% [at 3.27 µM] (inactive)
same,activation,[10],-1.34% [at 3.27 µM] (inactive)
OCC(F)(F)F,Potency,[7],inactive
same,Potency,[2],inactive
same,Potency,[3],inactive
same,Potency,[8],inactive
same,Potency,[9],inactive
same,Potency,[4],inactive
same,Potency,[5],inactive
same,Potency,[6],inactive
same,Potency,[10],inactive
COc1ccc(NC(=O)CC(C)=O)cc1,Potency,[7],inactive
same,Potency,[2],inactive
same,Potency,[3],inactive
same,Potency,[8],inactive
same,Potency,[9],inactive
same,Potency,[4],inactive
same,Potency,[10],inactive
COc1cc(/C=C/c2ccccc2)oc(=O)c1,Potency,[7],7.35 µM (active)
same,Potency,[2],inactive
same,Potency,[3],inactive
same,Potency,[8],inactive
same,Potency,[9],7.96 µM (active)
same,Potency,[4],inactive
same,Potency,[5],inactive
same,Potency,[6],5.64 µM (active)
same,Potency,[10],inactive
O=C(Oc1ccccc1)Oc1ccccc1,Potency,[7],31.6 µM (active)
same,Potency,[2],inactive
same,Potency,[3],inactive
same,Potency,[4],inactive
same,Potency,[6],inactive
same,Potency,[10],inactive
CCCCCCCCCCCCCCCC[N+](C)(C)CC,Potency,[7],inactive
same,Potency,[4],30.7 µM (active) and inactive
same,Potency,[6],inactive
same,Potency,[10],inactive
O=C(/C=C/c1ccc(O)c(O)c1)O[C@@H](C(=O)O)[C@@H](OC(=O)/C=C/c1ccc(O)c(O)c1)C(=O)O,Potency,[2],inactive
same,Potency,[8],inactive
same,Potency,[9],inactive
same,Potency,[4],inactive
S=C([S-])NCCNC(=S)[S-].S=C([S-])NCCNC(=S)[S-].[Mn+2].[Zn+2],Potency,[7],15.5 µM (active)
same,Potency,[3],inactive
same,Potency,[4],inactive
same,Potency,[10],inactive
Cc1c(C)c2c(c(C)c1O)CC[C@@](C)(CCC[C@H](C)CCC[C@H](C)CCCC(C)C)O2,Potency,[7],inactive
same,Potency,[2],inactive
same,Potency,[3],inactive
same,Potency,[4],inactive
C=Cc1ccccc1C=C,Potency,[7],inactive
same,Potency,[2],inactive
same,Potency,[3],inactive
same,Potency,[4],inactive
same,Potency,[10],inactive
Cc1ccc(C)cc1,Potency,[7],inactive
same,Potency,[2],inactive
same,Potency,[3],inactive
same,Potency,[4],inactive
same,Potency,[5],inactive
same,Potency,[6],inactive
O=C(O)O,"viability change, negative = cytotoxic",[2],1.44% [at 8.39 µM] (inactive)
same,"activity change, negative = cytotoxicity",[3],-19.8% [at 8.39 µM] (inactive)
same,"viability change, negative = cytotoxic",[4],-0.122% [at 8.39 µM] (inactive)
same,"activity, negative = inhibition",[5],259% [at 8.39 µM] (inactive)
same,Potency,[6],0.264 µM (active)
same,activation,[10],2.41% [at 8.39 µM] (inactive)
CCC(C)[O-].CCC(C)[O-].CCOC(=O)/C=C(/C)[O-].[Al+3],Potency,[2],inactive
same,Potency,[3],inactive
same,Potency,[4],inactive
same,Potency,[10],inactive
C#CC1(O)CC[C@H]2[C@@H]3CCC4=CCCC[C@@H]4[C@H]3CC[C@@]21C (stereo partly specified),Potency,[7],inactive
same,Potency,[2],inactive
same,Potency,[3],inactive
same,Potency,[4],33.5 µM (active)
same,Potency,[5],inactive
same,Potency,[6],inactive
same,Potency,[10],19.3 µM (active)
